Screening data deposited in PubChem by National Center for Advancing Translational Sciences (NCATS).
Most compounds without a hit are left out; they make up all but 2.3% or so of the library.
HTT cytoprotect: qHTS Multiplex Assay to Identify Dual Action Probes in a Cell Model of Huntington: Cytoprotection (ATP); PC12 HTT-Q103 induced, cytoprotection, ATP luminescence, 40 h; Potency, µM (highest dose often 56.4 µM), actives largely listed as activators; 230,000 compounds, 0.14% hits; AID 1471, 2008; further: nearly all actives have a fitted effect of over 45% in size
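Cells were plated at 1500 per well in phenol red-free DMEM with 5% equine and 5% calf serum. Tebufenozide (100 nM final) and compounds were added, then ATPlite reagent, and luminescence was read.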
VDR inhibitor: Inhibitors of the vitamin D receptor (VDR): qHTS; VDR-SRC2-3 peptide fluorescence polarization, 2 h; Potency, µM, hits mostly inhibitors; 400,000 compounds, 0.93% hits
Target sequence (P11473 whole entry, looked up): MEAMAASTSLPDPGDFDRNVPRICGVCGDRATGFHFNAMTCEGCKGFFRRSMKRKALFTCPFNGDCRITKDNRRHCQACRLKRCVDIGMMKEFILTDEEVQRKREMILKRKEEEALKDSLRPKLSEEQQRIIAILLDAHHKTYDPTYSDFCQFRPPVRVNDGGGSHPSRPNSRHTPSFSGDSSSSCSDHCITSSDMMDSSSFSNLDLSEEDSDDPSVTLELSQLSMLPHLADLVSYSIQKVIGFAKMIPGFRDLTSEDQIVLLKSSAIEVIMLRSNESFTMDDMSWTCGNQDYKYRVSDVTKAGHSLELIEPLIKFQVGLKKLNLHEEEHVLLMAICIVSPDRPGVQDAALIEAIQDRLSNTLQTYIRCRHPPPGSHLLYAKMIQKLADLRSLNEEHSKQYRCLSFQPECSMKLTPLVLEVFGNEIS
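Fluorescence polarization assay of small-molecule disruption of VDR binding to coregulator peptide SRC2-3. Compounds and controls pin-transferred, then read after 2 h incubation at ambient room temperature.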
JMJD2E inh: qHTS Assay for Inhibitors of Human Jumonji Domain Containing 2E (JMJD2E). JMJD2E catalytic domain, FDH-coupled NADH fluorescence (FDH is formaldehyde dehydrogenase). 230,000 compounds, 1.6% hits. Potency, µM (series often up to 57.1 µM), actives largely listed as inhibitors. AID 2147, 2009. Lysine-specific demethylase 4E (Homo sapiens), B2RXH2; active means well fitted inhibition curve with a large enough effect, not every such curve was filed as active; inconclusive means small, poorly fitted or top-dose-only effect, or another doubt; inactive means no such curve, though single readings can be large or run the other way; further: nearly all actives have a fitted effect of over 50% in size
HttQ103 aggreg: qHTS Multiplex Assay to Identify Dual Action Probes in a Cell Model of Huntington: Aggregate Formation (GFP); Potency, µM (series often up to 46.1 µM), actives largely listed as inhibitors; 220,000 compounds, 1.1% hits; PC12 HttQ103-GFP aggregates, Acumen cytometry, 40 h; AID 1688, 2009; further: nearly all actives have a fitted effect of over 60% in size
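Huntingtin Q103 exon 1–GFP aggregates in induced PC12 cells (100 nM tebufenozide) were quantified by cytometry from lysates, with compounds dosed in titration.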
Coupling enz: qHTS Assay for Inhibitors of Fructose-1,6-bisphosphate Aldolase from Giardia Lamblia: Coupling assay counterscreen. coupling enzyme system counterscreen, AmpLite Red fluorescence. activity change, negative = inhibition, % at 58.2 µM, hits read low. 290,000 compounds, 0.67% hits; in the data active means activity change below about -30%
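Fluorescence at 525 nm excitation and 598 nm emission measured inhibition of the coupled detection system without aldolase. Compounds (at 57.5 uM final) were preincubated 10 min at room temperature with coupling enzyme reagent before a 20 min substrate/AmpLite Red step.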
RGS12 GoLoco inh: qHTS Assay for Inhibitors of RGS12 GoLoco Motif Activity (Red Fluorophore). AID 880, 2007. Potency, µM (highest dose often 61.6 µM), usual class: inhibitors. Guanine nucleotide-binding protein G(i) subunit alpha-1 (Homo sapiens), P63096. Gai1:RGS12 GoLoco peptide FP, rhodamine, 10 min. 230,000 compounds, 0.44% hits; active means well fitted inhibition curve with a large enough effect, not every such curve was filed as active; inactive means no such curve, though single readings can be large or run the other way; further: nearly all actives have a fitted effect of over 30% in size
Target sequence (P63096 whole entry, looked up): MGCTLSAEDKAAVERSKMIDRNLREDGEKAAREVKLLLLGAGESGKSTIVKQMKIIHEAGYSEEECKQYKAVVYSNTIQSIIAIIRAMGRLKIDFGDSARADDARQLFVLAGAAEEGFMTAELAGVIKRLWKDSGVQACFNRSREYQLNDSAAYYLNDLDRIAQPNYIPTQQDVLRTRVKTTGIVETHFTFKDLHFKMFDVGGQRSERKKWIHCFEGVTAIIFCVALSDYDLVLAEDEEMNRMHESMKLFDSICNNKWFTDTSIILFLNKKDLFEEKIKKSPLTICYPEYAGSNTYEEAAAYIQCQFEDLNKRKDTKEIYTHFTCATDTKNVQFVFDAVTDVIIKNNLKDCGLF
A number is an active result; . = inactive; ? = inconclusive; / = no result shown; ! = a repeat was not active; [ ] = dose if it differs, or a comment. Unless noted, the call rests on the fitted dose curve; in most records, active means well fitted curve in the direction sought with a large enough effect; inconclusive means small, poorly fitted or top-dose-only effect, or another doubt; inactive means no such curve, though single readings can be large; an effect the other way counts as inactive or inconclusive.

SMILES	HTT cytoprotect	VDR inhibitor	JMJD2E inh	HttQ103 aggreg	Coupling enz	RGS12 GoLoco inh
Clc1ccccc1Cl	.	.	/	.	/	.
O=C1NC(=O)C(=Cc2cc3c(cc2[N+](=O)[O-])OCO3)C(=O)N1	.	40µM	?	.	.	.
O[C@H](CN1CC1)[C@@H](O)CN1CC1	.[10 µM]	/	/	/	/	.[14.2 µM]
O=C(O)Cc1ccc([N+](=O)[O-])cc1[N+](=O)[O-]	.[10 µM]	/	/	/	/	.[14.2 µM]
C=CCNC(=S)/N=C/c1c(O)[nH]c(=O)[nH]c1=O	.	.	2.5µM	.	.	.
Fc1ccccc1N1CCN(Cc2c(F)cccc2F)CC1	.[0.074 µM]	.	20µM	.	.	.
S=P(C1CCCCC1)(C1CCCCC1)[C@H](c1cccnc1)N1CCCC1	.[10 µM]	/	/	/	/	.[14.2 µM]
CC/C(=C\C=C\[C@@H]1C=C[C@@H]2CCC[C@H]2[C@@H]1C(=O)c1ccc[nH]1)[C@@H]1O[C@@H]([C@@H](C)C(=O)O)CC[C@@H]1C	.[10 µM]	.	?	11µM	.	.
CCCN1CCC[C@H](c2cccc(C#N)c2)C1	.[1.9 µM]	/	/	/	/	/
O=C1NC(=O)C(=Cc2coc3ccccc3c2=O)C(=O)N1	.	?	20µM	.	.	.
C=CCN1C(=O)NC(=O)/C(=C/c2ccc(N(C)C)c(Br)c2)C1=O	.	79.4µM	.	?	.	.
C[C@H](Br)CN(C[C@H](C)Br)c1ccc2c(c1)Cc1ccccc1-2	.[10 µM]	/	/	/	/	.[14.2 µM]
Fc1cccc(F)c1CN1CCN(c2ccc(Cl)cc2)CC1	/	.	/	/	.	/
CCCCn1c(O)c(C=NC2CC3CCC2(C)C3(C)C)c(=O)[nH]c1=O (stereo not drawn)	.[10 µM]	.	.	13µM	.	.
C/C=C(\C)C(=O)O[C@@H]1C(C)=C2[C@H]([C@@H]1OC(=O)CCCCCCC)[C@@](C)(OC(C)=O)C[C@@H](OC(=O)CCC)[C@@]1(O)[C@H]2OC(=O)[C@]1(C)O	.[1.9 µM]	/	/	/	/	/
Oc1cc(Cl)cc(Cl)c1	.	/	/	/	/	.
Nc1ccc(Sc2ccc(N)cc2)cc1	.	.	/	/	/	.
O=C1NC(=O)C(=C/C=C/c2coc3ccc(Br)cc3c2=O)C(=O)N1	.[10 µM]	/	.	.[9.22 µM]	.	.
Cc1ccc2c(c1)C1CN(C)CCC1N2C(=O)c1cccs1 (stereo not drawn)	.[10 µM]	.	.	.[9.22 µM]	.	.
CN(CCOc1ccc(C=C2C(=O)NC(=O)NC2=O)cc1)c1ccccn1	/	?	?	?	.	.
CC[C@@]12CCCN3CC[C@@]4(c5ccc(OC)c(O)c5N(C(C)=O)[C@H]4CC1)[C@H]32	.	/	/	/	/	/
COc1cc2c(cc1OC)[C@]13CC[N@+]4(C)CC5=CCO[C@H]6CC(=O)N2[C@@H]1C6[C@@H]5C[C@]34O (stereo partly drawn)	/	/	/	/	/	.[14.2 µM]
Cc1cc(OCC(=O)OC(C)(C)C)c2c3c(c(=O)oc2c1)CCC3	.	.	4.47µM	.	.	.
C[C@]12CC[C@H]3[C@@H](CCC4C[C@H](O)CC[C@@]43C)[C@@H]1CC[C@@H]2O (stereo partly drawn)	/	/	.	/	/	.
C=CCN1C(=O)NC(=O)/C(=C/c2ccoc2)C1=O	.[10 µM]	.	.	.	.	.
SMILES	HTT cytoprotect	VDR inhibitor	JMJD2E inh	HttQ103 aggreg	Coupling enz	RGS12 GoLoco inh
O=C1NC(=O)C(=Cc2csc3ccccc23)C(=O)N1	.[10 µM]	35.5µM	?	.[9.22 µM]	.	.
O=S(=O)(NCCO)c1cc[c]([Sb](=[O])([OH])[OH])cc1	.[10 µM]	/	/	/	/	/
CC(C)[C@@]1(NC(=O)[C@H]2CC3c4cccc5[nH]cc(c45)C[C@H]3N(C)C2)O[C@@]2(O)C3CCCN3C(=O)[C@@H](Cc3ccccc3)N2C1=O (stereo partly drawn)	.	.	/	.	/	.
Brc1c(NC2=NCCN2)ccc2nccnc12	?	45µM	20µM	.	.	.
O=C1C2CCN(CC2)[C@@H]1Cc1ccc2ccccc2c1O	.[10 µM]	.	.	.	-43	.
O=C1C(Cl)=C(Cl)C(=O)C(Cl)=C1Cl	.	0.708µM	?	/	-65.1	0.224µM
Cc1ccc(N2C(=O)NC(=O)/C(=C/C=C/c3ccco3)C2=O)cc1	.[10 µM]	25µM	.	?	.	.
CCc1ccc(N2C(=O)NC(=O)/C(=C\C=C\c3ccco3)C2=O)cc1	.[10 µM]	?	.	.[9.22 µM]	.	.
Cc1cccc(CN2CCN(Cc3ccc(Cl)cc3)CC2)c1	.	.	15.8µM	.[1.84 µM]	.	.
FC(F)(F)c1ccc(Cl)cc1	.	/	/	/	/	.
O=C(NC1(C(F)(F)F)Oc2ccc(Cl)cc2O1)N1CCC2(CC1)OCCO2 (stereo not drawn)	.	.	15.8µM	.	.	.
Cc1cccc(C)c1N	.	/	/	/	/	.
Fc1ccc(C(OCCN2CCN(CCCc3ccccc3)CC2)c2ccc(F)cc2)cc1	.	.	.	25µM	.	.
Cc1cc(/C=C2/C(=O)NC(=O)N(Cc3ccco3)C2=O)c(C)n1-c1ccccc1O	.[10 µM]	.	31.6µM	.[9.22 µM]	.	.
Cc1c(C=O)c2ccccc2n1Cc1cccc(F)c1	.[0.074 µM]	20µM	.	.	.	.
CC(=O)OO	.	.	/	.	/	.
CN1C(=O)C(=Cc2ccc(-c3cccc(Cl)c3)o2)C(=O)N(C)C1=O	/	/	.	.	.	.
O=c1c2ccccc2nc(/C=C/c2cccnc2)n1Cc1ccccc1	.[10 µM]	?	7.94µM	.[9.22 µM]	.	.
Cc1cccc(N2CCc3c2nc2ccccc2c3N)c1	.[10 µM]	.	?	.	-34!	.
CCc1cc2c(N3CCN(C)CC3)ncnc2s1	.[10 µM]	.	.	?	.	.
Fc1ccc(C(OCCN2CCN(C/C=C/c3ccccc3)CC2)c2ccc(F)cc2)cc1	.	.	/	/	/	.
COc1ccccc1OCC#CCN1CCCCCC1	5.6µM	.	.	?	.	.
CCC(C)(C)c1ccc(O)cc1	.	.	/	.	/	8.91µM!
CN(C)[C@H]1C(=O)C(C(N)=O)=C(O)[C@]2(O)C(=O)C3=C(O)c4c(O)cccc4[C@@](C)(O)[C@H]3C[C@@H]12	.	/	11.2µM	.	.	.
CCN(CC)C1=NC(=[N+](CC)CC)c2ccccc21	.	.	?	2.82µM	.	.
CC1=C(O)C(=O)C=C2C1=CC=C1C2(C)CCC2(C)C3CC(C)(C(=O)O)CCC3(C)CCC12C (stereo not drawn)	/	28µM	/	/	/	/
Ic1ccccc1CN[C@@H]1C2CCN(CC2)[C@H]1C(c1ccccc1)c1ccccc1	.[1.9 µM]	/	/	/	/	/
O=C(CSC1c2ccccc2-c2ccccc21)N/N=C/c1ccccc1O	.	.	25.1µM	.[1.84 µM]	.	.
c1cc(CN2CC3(CCNCC3)C2)ccn1	.	.	/	/	.	.
